PubChem BioAssay

How the values were obtained:
[1] = tested on: Botulinum neurotoxin type F light chain protease (Clostridium botulinum); assay: Clostridium botulinum type F light chain protease inhibitors, microsphere substrate cleavage, validation (AID 588459); conditions: multiplex microsphere protease substrate cleavage assay, flow cytometry; at 10 µM; hits give high values
[2] = molecular target: Botulinum neurotoxin type A (Clostridium botulinum) (UniProt P0DPI0); assay: BoNT/A light chain protease inhibitors, biochemical, multiplex microsphere flow cytometry, validation set (AID 588460); conditions: at 10 µM, hits give high values
[3] = molecular target: Lethal factor (Bacillus anthracis) (UniProt P15917); assay: Bacillus anthracis lethal factor inhibition, microsphere flow cytometry protease assay, validation at 10 µM (AID 588461); conditions: multiplex microsphere protease cleavage assay, hits give high values

Measured: inhibition

N/C(=N/OS(=O)(=O)c1ccc([N+](=O)[O-])cc1)c1ccncc1
inactive: [1] 2.2% | [2] 0.3% | [3] 1%

FC(F)(F)c1ccc(-c2noc(CN3CCCN(C4CCCCC4)CC3)n2)cc1
inactive: [1] -2% | [2] -1.4% | [3] -7%

Clc1ccc(CCNc2ncnc3nc[nH]c23)cc1
inactive: [1] 4.5% | [2] 0.1% | [3] -3.1%

c1cc2c(cc1C1CCCCC1)c1c3n2CCN=C3CCC1
inactive: [1] 0.7% | [2] -0.3% | [3] -11.8%

CC1CCCC(C)N1NC(=O)c1ccc(Cl)c(S(N)(=O)=O)c1 (configuration not stated)
inactive: [1] -0.2% | [2] 0.8% | [3] 5.8%

CC(C)NC(=O)C1(c2ccccc2)CCOCC1
inactive: [1] -2.6% | [2] -0.5% | [3] -2.6%

COc1ccc(CN2CCCC(C(=O)c3ccc(Cl)cc3)C2)cc1Cn1cccn1 (configuration not stated)
inactive: [1] 1.9% | [2] -0.6% | [3] 3.9%

CN1C2CCC1CC(OC(c1ccccc1)c1ccccc1)C2 (configuration not stated)
inactive: [1] 2.3% | [2] 0.7% | [3] 1.9%

Cc1ccc(/C=N/NC(=O)C2(C)CC2(Br)Br)cc1 (configuration not stated)
inactive: [1] 1.3% | [2] -0.4% | [3] -5.6%

O=C1ON=C(c2ccc(Cl)cc2)/C1=C/c1ccc(O)cc1
inactive: [1] -0.3% | [2] -2.3% | [3] -7.8%

CC(=O)[C@@]1(O)CC[C@H]2[C@@H]3C[C@H](C)C4=CC(=O)CC[C@]4(C)[C@H]3CC[C@@]21C
inactive: [1] -1.7% | [2] -2.5% | [3] -5.5%

CC[N+](C)(C)c1cccc(O)c1
inactive: [1] 1.7% | [2] -0.2% | [3] 0.7%

CC(CN1c2ccccc2Sc2ccccc21)N(C)C (configuration not stated)
inactive: [1] -0.2% | [2] -1.5% | [3] -11.5%

CC/C(=C(\c1ccc(O)cc1)c1ccc(OCCN(C)C)cc1)c1ccccc1
inactive: [1] 2.7% | [2] -0.2% | [3] -2.3%

CCOc1ccc2nc(S(N)(=O)=O)sc2c1
inactive: [1] 2% | [2] 0% | [3] 8.4%

COc1ccc2c(CCNC(=O)c3ccc([N+](=O)[O-])cc3)c[nH]c2c1
inactive: [1] 1.6% | [2] -0.5% | [3] -5%

Cn1nnnc1SCC1=C(C(=O)O)N2C(=O)[C@@H](NC(=O)[C@H](O)c3ccccc3)[C@H]2SC1
inactive: [1] 1% | [2] 0.9% | [3] 1.9%

O=C(NC(=S)Nc1ccc2c(c1)OCCO2)c1ccccc1F
inactive: [1] 2.3% | [2] 0.4% | [3] -3%

COc1ccc(CN(CCC(c2ccc(F)cc2)C2CCOC(C)(C)C2)C(=O)c2ccco2)cc1 (configuration not stated)
inactive: [1] -2.6% | [2] -0.3% | [3] 1.6%
